What all share (settings): Compound concentration 20.0 uM
The target in experiment [1] is Bromodomain-containing protein 4 (Homo sapiens) (UniProt O60885).
Experiment [2] addresses Cyclin-dependent kinase 2 (Homo sapiens) (UniProt P24941).
In experiment [3] the target is Casein kinase I isoform delta (Homo sapiens) (UniProt P48730).
Experiment [4] addresses Glycogen synthase kinase-3 beta (Homo sapiens) (UniProt P49841).
Experiment [5] concerns the target Mitogen-activated protein kinase 1 (Homo sapiens) (UniProt P28482).
Experiment [6] addresses T1, Aurora kinase A (Homo sapiens) (UniProt O14965).
T1 sequence (whole entry): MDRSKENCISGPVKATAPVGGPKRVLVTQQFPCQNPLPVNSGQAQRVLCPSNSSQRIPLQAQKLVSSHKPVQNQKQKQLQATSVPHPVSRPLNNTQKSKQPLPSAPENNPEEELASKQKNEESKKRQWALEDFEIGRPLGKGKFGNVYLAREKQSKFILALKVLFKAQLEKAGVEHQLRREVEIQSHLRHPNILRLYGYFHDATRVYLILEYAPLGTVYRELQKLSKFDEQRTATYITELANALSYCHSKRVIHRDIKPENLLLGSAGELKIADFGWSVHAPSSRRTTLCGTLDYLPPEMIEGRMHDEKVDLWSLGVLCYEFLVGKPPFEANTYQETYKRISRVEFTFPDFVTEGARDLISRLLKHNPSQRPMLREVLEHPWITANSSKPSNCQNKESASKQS

For experiment [7], the target named is T2, Transcription intermediary factor 1-alpha (Homo sapiens) (UniProt O15164).
T2 sequence (whole entry): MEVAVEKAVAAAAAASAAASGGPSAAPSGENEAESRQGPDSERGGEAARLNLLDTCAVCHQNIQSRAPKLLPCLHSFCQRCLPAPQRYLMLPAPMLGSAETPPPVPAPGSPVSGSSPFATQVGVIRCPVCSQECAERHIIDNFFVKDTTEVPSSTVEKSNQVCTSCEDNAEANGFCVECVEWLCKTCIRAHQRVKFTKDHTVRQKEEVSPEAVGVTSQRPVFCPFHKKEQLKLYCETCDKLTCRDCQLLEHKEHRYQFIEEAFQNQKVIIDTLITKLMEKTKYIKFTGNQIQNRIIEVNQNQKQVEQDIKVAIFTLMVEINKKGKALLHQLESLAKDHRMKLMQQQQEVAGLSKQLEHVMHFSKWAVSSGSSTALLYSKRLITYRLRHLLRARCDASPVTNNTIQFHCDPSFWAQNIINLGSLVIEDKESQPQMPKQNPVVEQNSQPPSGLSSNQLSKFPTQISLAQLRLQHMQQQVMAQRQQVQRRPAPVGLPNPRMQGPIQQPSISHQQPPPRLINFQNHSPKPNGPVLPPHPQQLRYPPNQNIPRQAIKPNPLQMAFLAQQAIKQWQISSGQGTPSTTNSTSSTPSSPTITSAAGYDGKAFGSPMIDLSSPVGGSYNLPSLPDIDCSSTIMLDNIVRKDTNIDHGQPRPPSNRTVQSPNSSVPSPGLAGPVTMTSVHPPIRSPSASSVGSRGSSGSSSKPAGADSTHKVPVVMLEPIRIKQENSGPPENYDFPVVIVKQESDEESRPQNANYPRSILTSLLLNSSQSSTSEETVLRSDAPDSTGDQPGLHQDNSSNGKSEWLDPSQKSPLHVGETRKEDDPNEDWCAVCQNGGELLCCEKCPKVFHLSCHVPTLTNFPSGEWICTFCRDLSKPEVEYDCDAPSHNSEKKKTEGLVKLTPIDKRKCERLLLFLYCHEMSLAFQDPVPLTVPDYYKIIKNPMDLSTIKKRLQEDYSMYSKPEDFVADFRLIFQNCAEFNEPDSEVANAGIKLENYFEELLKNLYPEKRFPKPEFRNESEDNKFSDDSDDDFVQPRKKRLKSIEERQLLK

In experiment [8] the target is Tyrosine-protein kinase ABL1 (Homo sapiens) (UniProt P00519).
Chain of Tyrosine-protein kinase ABL1 (Homo sapiens) (P00519 whole entry): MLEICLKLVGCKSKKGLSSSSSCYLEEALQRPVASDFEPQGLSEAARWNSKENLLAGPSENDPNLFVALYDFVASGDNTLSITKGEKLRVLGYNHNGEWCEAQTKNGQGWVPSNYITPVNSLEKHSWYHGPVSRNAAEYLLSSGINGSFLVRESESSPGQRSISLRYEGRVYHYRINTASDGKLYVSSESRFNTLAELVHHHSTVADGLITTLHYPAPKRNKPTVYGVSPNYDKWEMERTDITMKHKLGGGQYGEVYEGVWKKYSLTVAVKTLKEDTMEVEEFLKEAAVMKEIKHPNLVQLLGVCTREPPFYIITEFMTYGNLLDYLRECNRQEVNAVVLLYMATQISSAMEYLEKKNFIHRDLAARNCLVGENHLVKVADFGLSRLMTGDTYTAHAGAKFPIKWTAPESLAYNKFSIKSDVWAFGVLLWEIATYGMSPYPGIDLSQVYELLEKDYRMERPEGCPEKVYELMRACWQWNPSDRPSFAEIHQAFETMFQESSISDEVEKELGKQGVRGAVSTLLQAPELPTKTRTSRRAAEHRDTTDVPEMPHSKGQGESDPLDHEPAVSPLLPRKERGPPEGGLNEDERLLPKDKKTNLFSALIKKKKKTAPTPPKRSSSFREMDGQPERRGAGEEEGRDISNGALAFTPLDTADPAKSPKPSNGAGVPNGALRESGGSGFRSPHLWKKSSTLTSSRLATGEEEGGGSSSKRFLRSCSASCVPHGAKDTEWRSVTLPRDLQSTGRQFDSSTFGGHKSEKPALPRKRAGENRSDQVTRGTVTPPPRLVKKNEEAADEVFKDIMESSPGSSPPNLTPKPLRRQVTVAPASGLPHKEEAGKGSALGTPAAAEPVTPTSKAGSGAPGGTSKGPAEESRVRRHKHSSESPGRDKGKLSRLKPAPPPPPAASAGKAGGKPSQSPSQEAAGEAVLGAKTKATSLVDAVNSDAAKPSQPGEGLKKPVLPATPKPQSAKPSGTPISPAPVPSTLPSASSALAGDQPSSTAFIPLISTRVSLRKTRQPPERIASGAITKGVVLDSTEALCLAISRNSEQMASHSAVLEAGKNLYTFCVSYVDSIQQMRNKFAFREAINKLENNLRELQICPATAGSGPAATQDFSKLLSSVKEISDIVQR

Where “and” joins values, the source holds several entries; their conditions need not be identical. Identical values can stand only once. Residues, ends and D or L forms follow the SMILES beside them. *: point of attachment. Cbz = O=C(OCc1ccccc1)*

Chain of Casein kinase I isoform delta (Homo sapiens) (P48730 whole entry, looked up, canonical isoform): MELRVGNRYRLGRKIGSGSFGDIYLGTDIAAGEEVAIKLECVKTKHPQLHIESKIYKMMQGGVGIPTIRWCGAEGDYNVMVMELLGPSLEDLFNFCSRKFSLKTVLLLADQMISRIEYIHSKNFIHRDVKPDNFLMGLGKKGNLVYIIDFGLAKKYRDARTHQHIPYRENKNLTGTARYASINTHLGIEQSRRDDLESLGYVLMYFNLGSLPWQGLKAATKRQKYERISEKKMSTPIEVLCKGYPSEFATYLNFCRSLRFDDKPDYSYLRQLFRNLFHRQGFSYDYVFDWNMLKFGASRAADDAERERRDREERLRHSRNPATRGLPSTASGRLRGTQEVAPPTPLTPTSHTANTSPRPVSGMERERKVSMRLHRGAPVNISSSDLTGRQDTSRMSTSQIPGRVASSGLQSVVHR
Chain of Glycogen synthase kinase-3 beta (Homo sapiens) (P49841 whole entry, looked up): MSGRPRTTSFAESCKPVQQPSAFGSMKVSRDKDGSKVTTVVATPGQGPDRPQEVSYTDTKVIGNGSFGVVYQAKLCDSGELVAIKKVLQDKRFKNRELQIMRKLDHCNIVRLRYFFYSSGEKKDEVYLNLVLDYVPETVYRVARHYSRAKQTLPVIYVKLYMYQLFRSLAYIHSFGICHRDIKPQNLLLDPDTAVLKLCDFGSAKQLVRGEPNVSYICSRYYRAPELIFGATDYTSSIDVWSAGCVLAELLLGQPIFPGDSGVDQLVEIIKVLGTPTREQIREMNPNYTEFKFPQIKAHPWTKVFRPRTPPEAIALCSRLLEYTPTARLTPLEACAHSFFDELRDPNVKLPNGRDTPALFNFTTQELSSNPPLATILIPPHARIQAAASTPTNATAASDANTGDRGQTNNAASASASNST
Chain of Mitogen-activated protein kinase 1 (Homo sapiens) (P28482 whole entry): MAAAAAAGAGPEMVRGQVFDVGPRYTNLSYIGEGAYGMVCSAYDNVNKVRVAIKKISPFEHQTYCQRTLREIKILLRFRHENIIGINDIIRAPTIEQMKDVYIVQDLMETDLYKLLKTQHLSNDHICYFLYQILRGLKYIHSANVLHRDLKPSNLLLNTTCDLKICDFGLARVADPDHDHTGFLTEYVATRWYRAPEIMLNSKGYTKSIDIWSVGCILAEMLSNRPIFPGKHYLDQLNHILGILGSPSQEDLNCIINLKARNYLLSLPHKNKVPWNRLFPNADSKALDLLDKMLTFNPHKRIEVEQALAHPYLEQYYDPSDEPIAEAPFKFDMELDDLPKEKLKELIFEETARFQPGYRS

Regarding `CN1CCN(c2ccc3nc(-c4c(N)c5c(F)cccc5[nH]c4=O)[nH]c3c2)CC1`, the ΔTm was -0.49 °C in experiment [1]; 0.73 °C in experiment [2]; 2.74 °C in experiment [3]; 3.22 °C in experiment [4]; -0.2 °C in experiment [5]; 2.63 °C in experiment [6]. In experiment [7], the ΔTm was -0.57 °C.

In the case of `Cc1c(CN2CCC(Nc3ncnc4sc(CC(F)(F)F)cc34)CC2)ccc2c1cc(C#N)n2Cc1cn[nH]c1`, the ΔTm in experiment [8] was 0.97 °C; in experiment [1], -1.35 °C; in experiment [2], -0.07 °C; in experiment [3] it was 1.61 °C; in experiment [4] it was 0.28 °C; in experiment [5] it was -7.35 °C. Also, the ΔTm in experiment [6] is -1.51 °C; in experiment [7] it was 0.6 °C.

Regarding `O=C(NCc1ccc(F)cc1)C1CCN(S(=O)(=O)c2cc(Cl)cc(Cl)c2)CC1`, the ΔTm in experiment [8] was 0.19 °C; in experiment [1], 1.03 °C; in experiment [2], 0.65 °C; in experiment [3], -0.2 °C; in experiment [4], -0.78 °C; in experiment [5], 1.32 °C. Moreover, the figures for the ΔTm in experiment [6] and in experiment [7] were -1.86 °C and 0.75 °C, respectively.

On to `O=CC1CCCN1C(=O)C1CCCN1C(=O)OCc1ccccc1` (stereo not drawn) (Cbz-Pro-Pro-aldehyde; configuration not given here), for which the ΔTm in experiment [8] is 0.3 °C; in experiment [1] it was -1.06 °C; in experiment [2], -0.15 °C; in experiment [3], 0.22 °C; in experiment [4], -0.2 °C; in experiment [5], 0.12 °C. Besides, the ΔTm in experiment [6] is -0.83 °C; in experiment [7], -0.47 °C.

For the compound `Cn1nc2c(=O)n(CC3(O)CCN(C(=O)C[C@H](c4ccccc4)C(F)(F)F)CC3)cnc2c1-c1ccc(CN)cc1`, the ΔTm in experiment [8] was 0.68 °C; in experiment [1], -2.51 °C; in experiment [2] it was 0.12 °C; in experiment [3], -0.82 °C; in experiment [4], -0.57 °C; in experiment [5], 0.17 °C. Moreover, the ΔTm was -1.86 °C in experiment [6] and -0.47 °C in experiment [7].

For the compound `CCCc1nc(C)c2c(=O)nc(-c3cc(S(=O)(=O)N4CCN(CC)CC4)ccc3OCC)[nH]n12`, the ΔTm in experiment [8] is 0.09 °C; in experiment [1], 1.95 °C; in experiment [2], 1 °C; in experiment [3], 0.05 °C; in experiment [4], -1.14 °C; in experiment [5], 0.18 °C. Further, the ΔTm in experiment [6] was -2.18 °C; in experiment [7] it was 1.86 °C.

On to `CN1Cc2c(Cl)cc(Cl)cc2[C@H](c2cccc(S(=O)(=O)NCCOCCOCCNC(=O)NCCCCNC(=O)NCCOCCOCCNS(=O)(=O)c3cccc([C@@H]4CN(C)Cc5c(Cl)cc(Cl)cc54)c3)c2)C1`, for which the ΔTm is -0.4 °C in experiment [8]; -2.19 °C in experiment [1]; -0.62 °C in experiment [2]; -0.55 °C in experiment [3]; -1.54 °C in experiment [4]; 0 °C in experiment [5]. In addition, the ΔTm in experiment [6] is -2.14 °C; in experiment [7] it was -0.19 °C.

For the compound `C=CCc1cccc(CNc2nc3ccccc3n2CCC)c1O`, the ΔTm in experiment [8] was 0.28 °C; in experiment [1] it was -1.55 °C; in experiment [2], 0.45 °C; in experiment [3], 0.21 °C; in experiment [4] it was 0.95 °C; in experiment [5], 0.22 °C. Also, the ΔTm was -1.56 °C in experiment [6] and 0.59 °C in experiment [7].

Consider `COc1cc2c(NCC3CCN(C)CC3)cc(-c3ccc(C)o3)nc2cc1OCCCN1CCCC1`, for which the ΔTm in experiment [8] is -0.17 °C; in experiment [1] it was -1.85 °C; in experiment [2] it was 0.22 °C; in experiment [3] it was 0.3 °C; in experiment [4], -1.71 °C; in experiment [5], 0.07 °C. Moreover, the ΔTm is 0.46 °C in experiment [6] and -1.43 °C in experiment [7].

Consider `COCc1nc2cnc3cc(-c4c(C)noc4C)c(OC[C@H]4CCNC4)cc3c2n1[C@H](C)c1ccccc1`, for which the ΔTm in experiment [8] was 0.66 °C; in experiment [2], 0.15 °C; in experiment [3], 0.02 °C; in experiment [4], -0.25 °C; in experiment [5] it was 0.32 °C; in experiment [6], -1.27 °C. Besides, the ΔTm in experiment [7] came out at 1.49 °C.

For `COc1cc(Nc2ncc(F)c(Nc3ccc4c(n3)NC(=O)C(C)(C)O4)n2)cc(OC)c1OC`, the ΔTm was 4.14 °C in experiment [8]; -1.7 °C in experiment [1]; 0.13 °C in experiment [2]; -0.37 °C in experiment [3]; 2.52 °C in experiment [4]; -3.17 °C in experiment [5]. In addition, the ΔTm in experiment [7] is -0.42 °C.

With `O=C(NCc1ccc(Cl)cc1)C1CCN(S(=O)(=O)c2cc(Cl)cc(Cl)c2)CC1`, the ΔTm in experiment [8] is 0.35 °C; in experiment [1] it was -2.83 °C; in experiment [2], 0.17 °C; in experiment [3] it was -0.37 °C; in experiment [4], -1.43 °C; in experiment [5], 0.06 °C. Also, the ΔTm in experiment [6] was -1.55 °C; in experiment [7] it was 0.02 °C.

As for `CNCc1ccc(-c2[nH]c3cc(F)cc4c3c2CCNC4=O)cc1`, the ΔTm in experiment [8] was 0.58 °C; in experiment [1] it was -1.77 °C; in experiment [2], 0.36 °C; in experiment [3], 0.56 °C; in experiment [4] it was 5.05 °C; in experiment [5], 0.13 °C. Besides, the ΔTm in experiment [7] was -0.05 °C.

For `O=C(NC[C@H](O)CN1CCc2ccccc2C1)c1cc(NC2COC2)ncn1`, the ΔTm in experiment [8] is 0.58 °C; in experiment [1] it was -1.3 °C; in experiment [2], 0.75 °C; in experiment [3], 0.5 °C; in experiment [4], -0.25 °C; in experiment [5] it was 0.04 °C. Moreover, the ΔTm in experiment [6] was -0.01 °C; in experiment [7] it was -0.84 °C.

As to `Cc1cccc(N/N=C(\C(=O)c2cccs2)C(=O)C(F)(F)F)c1`, the ΔTm in experiment [8] is 0.48 °C; in experiment [1], -1.9 °C; in experiment [2], 0.44 °C; in experiment [3], -0.01 °C; in experiment [4] it was -0.93 °C; in experiment [5] it was 0.19 °C. The ΔTm in experiment [6] was -1.9 °C; in experiment [7], -1.89 °C.

For `FC(F)(F)Oc1ccc(Oc2ccnc(N3CCC(NC(=S)Nc4cccnc4)CC3)c2Cl)c(Cl)c1`, the ΔTm in experiment [8] is 0 °C and -0.06 °C; in experiment [1], -3.17 °C and -5.35 °C; in experiment [2], -0.35 °C and 0.35 °C; in experiment [3] it was -2.73 °C and 0.27 °C; in experiment [6] it was 0.16 °C and -1.29 °C; in experiment [7] it was 1.66 °C and 0 °C.

As a reminder, the ΔTm is the change in melting temperature against a reference sample.
